CHT allo act: human CHT allosteric activation | Q9GZV3 | B-score at 10 µM | CHT-expressing cells, membrane potential dye, choline EC20; stronger effect = higher value; LV-AA mutant CHT in HEK293 cells | 310,000 tested, 0.49% active;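 active = initial fluorescence not abnormally high and integrated response B-score, plate-corrected, over 3 SD above library mean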
Target sequence (Q9GZV3 whole entry, looked up): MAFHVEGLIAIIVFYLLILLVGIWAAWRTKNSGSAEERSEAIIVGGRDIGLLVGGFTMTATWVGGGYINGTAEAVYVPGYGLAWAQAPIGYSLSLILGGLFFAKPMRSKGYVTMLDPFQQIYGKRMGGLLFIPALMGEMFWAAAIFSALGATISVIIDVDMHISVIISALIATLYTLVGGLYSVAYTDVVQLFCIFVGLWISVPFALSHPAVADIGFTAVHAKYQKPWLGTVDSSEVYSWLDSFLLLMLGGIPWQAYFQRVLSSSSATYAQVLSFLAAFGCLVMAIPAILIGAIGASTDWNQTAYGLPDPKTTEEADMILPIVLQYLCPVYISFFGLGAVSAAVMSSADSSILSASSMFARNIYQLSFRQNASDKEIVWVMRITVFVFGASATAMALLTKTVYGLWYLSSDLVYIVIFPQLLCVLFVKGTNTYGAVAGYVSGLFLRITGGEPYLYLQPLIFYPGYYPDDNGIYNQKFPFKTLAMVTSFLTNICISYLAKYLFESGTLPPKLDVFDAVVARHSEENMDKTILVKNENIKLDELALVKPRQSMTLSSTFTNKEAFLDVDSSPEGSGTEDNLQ
TMEM16A inh: blocks the mouse calcium-activated chloride channel TMEM16A; Q8BHY3; HEK293 TMEM16A/YFP iodide influx fluorescence, ionomycin; 310,000 tested, 1.2% active; AID 588511; normalized B-score (activity score, 25-100; higher = stronger inhibition) at 10 µM;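 active = ratio plate-corrected score three or more library SD toward inhibition, starting fluorescence score within five deviations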;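 also: score derived from kinetic fluorescence span divided by baseline fluorescence per well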
ANO1 activ: activates or potentiates the mouse TMEM16A chloride channel; HEK293 TMEM16A/YFP-H148Q/I152L, iodide quench fluorescence; stronger effect = lower value; B-score at 10 µM; 340,000 tested, 0.3% active;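 active = fluorescence-ratio B-score plate-corrected deviation score at least 3 library SD below zero, with starting fluorescence score within 5 deviations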;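 also: channel opened by trigger with iodide after compound preincubation; score built on the fluorescence ratio of max minus min over baseline; more negative score means more quench and so TMEM16A activation or potentiation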
Kir21 inh: inhibitors of mouse Kir2.1 inward-rectifier potassium channel. B-score at 10 µM. P35561. HEK293-Kir2.1, FluxOR thallium flux fluorescence; stronger effect = lower value. AID 1672. 310,000 tested, 0.85% active;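 active = fluorescence ratio B-score at or below minus 3 SD of library scores, with starting-brightness B-score within 2 SD, cut at about -4.2 in these data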;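 also: channel flux triggered by added potassium and thallium sulfate stimulus; B-score of peak minus minimum fluorescence over baseline after thallium stimulus; more negative B-score means stronger Kir2.1 block with less thallium influx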
GPR7 antagonist: blocks human GPR7 receptor signaling; inhibition, % at 4.4 µM; GPR7-expressing cells, fluorescence antagonist assay; 290,000 tested, 1.1% active; AID 1861; in the data active = inhibition above about 16%, passing the limit was not always enough;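 also: cells stimulated with the agonist NPW; 0% = agonist with vehicle and 100% = vehicle without agonist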
CHT block: human CHT choline transport inhibition | Q9GZV3 | B-score at 10 µM | CHT-expressing cells, membrane potential dye, choline response; stronger effect = lower value | 310,000 tested, 0.86% active;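 active = B-score over 3 SD under the library average, and starting fluorescence ratio not unusually high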;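 also: choline stimulus applied at its EC90 after an EC20 pre-addition; B-score computed on integrated fluorescence ratio after choline addition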
GPR7 antag cf: confirmation of human GPR7 antagonists; shares compounds with GPR7 antagonist; GPR7-expressing cells, calcium fluorescence antagonist mode; inhibition, % at 4.4 µM; 2,400 tested, 52% active; AID 1952; in the data active = inhibition above about 24%;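 also: stimulated with the GPR7 agonist NPW; 0% = agonist plus vehicle and 100% = vehicle alone without agonist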
MCHR1 antag: counter-screen for GPR7 antagonists: antagonists of human MCHR1; shares compounds with GPR7 antagonist; MCHR1-expressing cells, fluorescence antagonist assay; inhibition, % at 4.4 µM; 2,400 tested, 62% active; in the data active = inhibition above about 22%;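 also: 0% = vehicle with agonist and 100% = vehicle without agonist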
TMEM16A reconf: TMEM16A (mouse) chloride channel inhibition, re-confirmation; inhibition, % at 10 µM; shares compounds with TMEM16A inh; HEK293 TMEM16A/YFP-H148Q, iodide quench fluorescence; ionomycin added to raise cell calcium; 2,300 tested, 39% active; AID 652189;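 active = mean duplicate percent inhibition, scaled so buffer wells are 0 and the reference blocker 100, over three buffer SD above buffer mean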
TMEM16A Ca cntr: counter-screen for TMEM16A inhibitors: effect on calcium mobilization; shares compounds with TMEM16A inh; calcium response (% of ionomycin), % at 10 µM; 2,300 tested, 2% active; TMEM16A/YFP HEK293, Fluo4 calcium mobilization;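 active = duplicate-averaged calcium signal over 20% of the ionomycin maximum, relative to buffer baseline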;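 also: each well's signal is peak minus trough fluorescence divided by its pre-addition baseline; 0% = buffer wells and 100% = ionomycin wells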
Parental YFP cnt: counter-screen for TMEM16A inhibitors: effect in parental YFP-HEK293 cells; shares compounds with TMEM16A inh; iodide YFP quench, ionomycin; YFP ratio F(max-min)/F0 at 10 µM; 2,300 tested, under 10 active; AID 652233;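 active = yellow fluorescent protein signal ratio exceeding the buffer control mean by over 5 SD of those controls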;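 also: ratio is mean of duplicate wells from kinetic YFP trace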
ClC-1 inh: blocks the rat ClC-1 voltage-dependent chloride channel; shares compounds with TMEM16A inh; CHO ClC-1-YFP, iodide influx fluorescence quench; iodide control reads 0, buffer control 100; ratio percent, % at 10 µM; 2,300 tested, under 10 active; AID 652236;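 active = duplicate-mean ratio percent above the mean of iodide-only control wells, which defines zero, plus 5 of their SD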;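 also: higher percent means stronger block of ClC-1 iodide influx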
* marks the source's active call; other numbers are inactive results. A selection: hits, their analogues and other compounds. The true share with any hit is near 3.7%.

COc1ccccc1-n1c(=O)oc2ccc(Cl)cc2c1=O was read as CHT allo act inactive, TMEM16A inh 25*, ANO1 activ inactive, GPR7 antagonist 28.0*, CHT block -8.53*, GPR7 antag cf -12.2, MCHR1 antag -0.5, TMEM16A reconf 22.0%*, TMEM16A Ca cntr inactive, Parental YFP cnt -1.14 and ClC-1 inh -9.5.
Screening CCC1Sc2ccc(S(=O)(=O)CCC(=O)NCc3ccco3)cc2NC1=O (stereo not given) returned CHT allo act inactive, TMEM16A inh inactive, ANO1 activ inactive, Kir21 inh 0.01, GPR7 antagonist 1.2 and CHT block inactive.
For CCOC(=O)C1=C(N)OC2=C(C(=O)CC(C)(C)C2)C1c1ccc(C)s1 (stereo not given) the results were CHT allo act inactive, TMEM16A inh inactive, ANO1 activ inactive, Kir21 inh -0.47, GPR7 antagonist -3.3 and CHT block inactive.
For CC(NC(=S)NC1CCCCC1)c1ccc(C(C)(C)C)cc1 (stereo not given) the results were CHT allo act inactive, TMEM16A inh 25*, ANO1 activ inactive, Kir21 inh 1.61, GPR7 antagonist 25.1*, CHT block inactive, GPR7 antag cf 39.9*, MCHR1 antag 60.7*, TMEM16A reconf inactive, TMEM16A Ca cntr inactive, Parental YFP cnt -0.777 and ClC-1 inh 2.5.
COc1ccc(NC(=O)Cc2ccc(Cl)c(Cl)c2)cn1 was read as CHT allo act inactive, TMEM16A inh inactive, ANO1 activ inactive, Kir21 inh -0.95, GPR7 antagonist 5.3 and CHT block inactive.
For OC1(c2ccc(OC(F)F)cc2)CSC(=Nc2cccnc2)N1C1CC1 (stereo not given) the results were CHT allo act inactive, TMEM16A inh 100*, ANO1 activ inactive, Kir21 inh -0.99, GPR7 antagonist 52.0*, CHT block inactive, GPR7 antag cf 29.7*, MCHR1 antag 65.0*, TMEM16A reconf 20.0%*, TMEM16A Ca cntr inactive, Parental YFP cnt -1.33 and ClC-1 inh -23.5.
Screening Cc1ccccc1Nc1nc(NCc2ccco2)c2ccccc2n1 returned CHT allo act inactive, TMEM16A inh 25*, ANO1 activ inactive, Kir21 inh -12.9*, GPR7 antagonist 27.0*, CHT block inactive, GPR7 antag cf 13.8, MCHR1 antag 63.0*, TMEM16A reconf 32.0%*, TMEM16A Ca cntr inactive, Parental YFP cnt -1.17 and ClC-1 inh -7.0.
Cc1ccc(-c2c3c(=O)n(C)c(=O)n(C)c3cn2Cc2ccccc2)cc1 was read as CHT allo act inactive, TMEM16A inh inactive, ANO1 activ inactive, Kir21 inh 0.26, GPR7 antagonist 4.4 and CHT block inactive.
For O=C(Cn1ncc2c([nH]c3ccccc32)c1=O)NCC1CCN(Cc2ccccc2F)CC1 the results were CHT allo act inactive, TMEM16A inh inactive, ANO1 activ inactive, Kir21 inh 0.09, GPR7 antagonist -1.4 and CHT block inactive.
O=C(c1ccc(N2CCN(C(=O)c3ccccc3Br)CC2)cc1)c1cccc(F)c1 was read as CHT allo act inactive, TMEM16A inh 100*, ANO1 activ inactive, Kir21 inh 3.12, GPR7 antagonist 27.7*, CHT block inactive, GPR7 antag cf 3.6, MCHR1 antag 69.3*, TMEM16A reconf 17.0%*, TMEM16A Ca cntr inactive, Parental YFP cnt -1.04 and ClC-1 inh -10.0.
O=C(N/N=C/c1ccc(O)cc1)c1ccc(COc2cc(Cl)ccc2Cl)o1 was read as CHT allo act inactive, TMEM16A inh 25*, ANO1 activ -5.56*, Kir21 inh -0.08, GPR7 antagonist 52.9*, CHT block inactive, GPR7 antag cf 68.3*, MCHR1 antag 78.0*, TMEM16A reconf inactive, TMEM16A Ca cntr inactive, Parental YFP cnt -0.936 and ClC-1 inh -12.5.
`COc1ccc(CCNC(=O)N2c3ccccc3Sc3ccccc32)cc1` gave CHT allo act inactive, TMEM16A inh 100*, ANO1 activ inactive, Kir21 inh -2.63, GPR7 antagonist 42.3*, CHT block inactive, GPR7 antag cf 44.6*, MCHR1 antag 77.3*, TMEM16A reconf 53.0%*, TMEM16A Ca cntr inactive, Parental YFP cnt -0.871 and ClC-1 inh -14.0.
For O=C(CCS(=O)(=O)c1ccccc1)Nc1ccc(Cl)cn1 the results were CHT allo act inactive, TMEM16A inh inactive, ANO1 activ inactive, Kir21 inh -0.1, GPR7 antagonist -6.1 and CHT block inactive.
Screening COc1ccc(OC)c(C2Nc3ccccc3NC3=C2C(=O)CC(C)(C)C3)c1 (stereo not given) returned CHT allo act inactive, TMEM16A inh inactive, ANO1 activ inactive, Kir21 inh -0.83, GPR7 antagonist -14.7 and CHT block inactive.
Screening O=C(Nc1cccnc1)c1ccc(Cl)c(S(=O)(=O)N2CCc3ccccc32)c1 returned CHT allo act inactive, TMEM16A inh 100*, ANO1 activ inactive, Kir21 inh 1.55, GPR7 antagonist 49.4*, CHT block inactive, GPR7 antag cf 62.3*, MCHR1 antag 79.6*, TMEM16A reconf 17.5%*, TMEM16A Ca cntr inactive, Parental YFP cnt -0.959 and ClC-1 inh -5.0.
`O=C(NCCc1ccccc1)C1CCC(=O)N(CCCN2CCCC2=O)C1` (stereo not given) gave CHT allo act inactive, TMEM16A inh inactive, ANO1 activ inactive, Kir21 inh 1.85, GPR7 antagonist -4.8 and CHT block inactive.
CCCN(CCC)CC(O)Cn1cc(/C=C/C(=O)c2ccccc2)c2ccccc21 (stereo not given) was read as ANO1 activ inactive, Kir21 inh -4.18 and GPR7 antagonist 6.2.
`COC(=O)CCC(=O)Nc1cccc([N+](=O)[O-])c1` gave CHT allo act inactive, TMEM16A inh inactive, ANO1 activ inactive, Kir21 inh 1.29, GPR7 antagonist 9.3 and CHT block inactive.

Assay outcomes (PubChem)
